target: NF-kB p65/p50 heterodimer (Homo sapiens, UniProt Q04206;P19838 Q04206:1-551,P19838:1-433); assay: EMSA; Table 3 gives 58 for PO; details: protein: extract; tags: nuclear extract of LPS-stimulated THP-1 cells; dsDNA, one strand shown
Excerpt: The EMSA assay was employed to characterize oligonucleotide decoys for the NF-κB transcription factor. […] Using the above modified oligonucleotides to compete for binding for the above-mentioned NF-κB family members, it was possible to compare the binding affinity of these oligonucleotides against the high affinity radiolabeled probe and each other. This assay has also enabled the design of a decoy which selectively binds particular members of the NF-κB family. By using increasing concentrations of various oligonucleotides, it was observed that, by deleting or changing targeted residues in the binding site, it was possible to specifically decrease the binding of the decoy molecule to p50/p50 homodimers, while retaining the affinity for p65/p50 and cRel/p50 heterodimers.
The NF-κB gel shift assays (EMSA) were performed as follows. A double-stranded oligonucleotide containing a consensus NF-κB binding site (5′ […].GGC 3′) (SEQ ID NO: 26) was end-labeled with γ³²P-ATP using T4 Polynucleotide Kinase (Promega). […] The dried gels were imaged and quantitated using a Typhoon 8600 Phosphorlmager (Amersham) and ImageQuant software. […]

Sequence of NF-kB p65/p50 heterodimer (Q04206 whole entry, chain 1 of 2): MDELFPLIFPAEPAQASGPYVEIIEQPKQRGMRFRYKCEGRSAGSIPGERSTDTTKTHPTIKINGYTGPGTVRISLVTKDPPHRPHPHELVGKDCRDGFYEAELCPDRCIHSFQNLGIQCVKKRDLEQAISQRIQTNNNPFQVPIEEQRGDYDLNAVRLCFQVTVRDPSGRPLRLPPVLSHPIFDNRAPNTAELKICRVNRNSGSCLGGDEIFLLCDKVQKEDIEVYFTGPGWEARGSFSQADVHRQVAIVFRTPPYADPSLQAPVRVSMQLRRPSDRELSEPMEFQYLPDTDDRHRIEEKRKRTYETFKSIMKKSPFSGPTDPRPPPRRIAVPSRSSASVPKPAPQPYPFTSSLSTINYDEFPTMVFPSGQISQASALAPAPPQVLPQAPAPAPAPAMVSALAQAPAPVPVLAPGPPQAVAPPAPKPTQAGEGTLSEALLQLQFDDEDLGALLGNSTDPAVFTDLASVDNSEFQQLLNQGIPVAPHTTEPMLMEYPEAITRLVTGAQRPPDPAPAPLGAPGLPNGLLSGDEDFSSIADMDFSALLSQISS
Sequence of NF-kB p65/p50 heterodimer (P19838 1-433, chain 2 of 2): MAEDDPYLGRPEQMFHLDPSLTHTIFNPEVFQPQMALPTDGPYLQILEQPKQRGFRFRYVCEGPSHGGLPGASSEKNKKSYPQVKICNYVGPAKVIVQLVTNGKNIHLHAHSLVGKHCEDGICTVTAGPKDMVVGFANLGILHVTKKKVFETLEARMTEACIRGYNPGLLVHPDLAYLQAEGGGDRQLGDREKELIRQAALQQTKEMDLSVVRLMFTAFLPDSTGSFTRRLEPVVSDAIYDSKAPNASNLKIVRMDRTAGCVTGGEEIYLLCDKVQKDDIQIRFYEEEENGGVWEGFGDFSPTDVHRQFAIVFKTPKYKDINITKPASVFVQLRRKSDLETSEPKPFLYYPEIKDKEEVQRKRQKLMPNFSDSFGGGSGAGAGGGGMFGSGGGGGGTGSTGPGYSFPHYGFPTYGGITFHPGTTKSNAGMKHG

| Sequence | IC50 [fold molar excess] |
| --- | --- |
| AGTTGAGGACTTTCCAGGC | 62.4 |

Reference: patent US20060069055, “Delivery of polynucleotides” (published 2006)
